Screening data: PubChem BioAssay, several laboratories
Compounds with a hit are over-represented: about 3.2% of the library has one in this group of screens.
EBV LMP1 NFkB: Epstein-Barr LMP1 NF-kappaB reporter inhibition; LMP1-induced NF-kappaB luciferase reporter cells, luminescence; inhibition, % at 12.5 µM; 0.69% of 350,000 active; AID 504558; in the data active = inhibition above about 41%; inconclusive = no clear call, values can overlap the other calls;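 note: 0% = neutral control wells and 100% = reference inhibitor control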
TROY signal inh: blocks TROY-dependent signaling in reporter cells; Q293 LMP1-TROYcd NF-kB luciferase reporter, 4 h; inhibition, % at 10 µM; 0.98% of 360,000 active;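 active = compounds whose plate-normalised and pattern-corrected inhibition of the luciferase reporter signal at the single screening dose is 50% or more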
PAX8 reporter: inhibitors of PAX8 transcriptional activity in RMG-I cells. RMG-I TPO-luciferase reporter, SteadyGlo, 24 h. inhibition, % at 12.6 µM. 1.2% of 360,000 active;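 active = mean replicate inhibition at least 60% with every replicate also reaching 60%; inconclusive = only one of the two criteria is met; inactive = mean below 60% and not all replicates reaching 60%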;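 note: luciferase light reporting Pax8 driven TPO promoter activity; plate controls were median of neutral control wells for no effect and mitoxantrone controls for full effect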
EWS-Fli block: blocks EWS/Fli oncoprotein-driven transcription; A673 NR0B1-luciferase reporter, viability-normalised; inhibition, % at 12.6 µM; 0.67% of 350,000 active; AID 651661;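 active = mean inhibition of at least 50% after viability correction, with every replicate also passing that limit; inconclusive = mean reaches 50% but only one of two replicates passes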;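 note: firefly luciferase signal divided by Alamar Blue viability fluorescence both relative to DMSO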
TWEAK Fn14 block: TWEAK-Fn14 signaling inhibition; TWEAK-stimulated Fn14 reporter cells, luciferase luminescence, 8 h; inhibition, % at 10 µM; 2% of 360,000 active; AID 1159606; in the data active = inhibition above about 50%
LGR2 inh: blocks bursicon-induced cAMP signaling via Drosophila LGR2. 0.35% of 380,000 active. inhibition, % at 9.99 µM. HEK293 LGR2, CRE-luciferase, bursicon-stimulated, 4 h. AID 720647;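 active = drop in luminescence signal, shown as inhibition above about 50% in the replicate tests, limit read from the data, passing the limit was not always enough; inconclusive = probably only some replicates passing the limit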;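 note: agonist challenge used bursicon conditioned medium at about half maximal strength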
The depositor's hits bear a star; ? = inconclusive; . = not tested or not shown; ! = not confirmed by another sample.

SMILES | EBV LMP1 NFkB | TROY signal inh | PAX8 reporter | EWS-Fli block | TWEAK Fn14 block | LGR2 inh
O=C(CCCSc1nc2ccccc2[nH]1)N1CCN(c2ccc([N+](=O)[O-])cc2)CC1 | 18.7 | 36.7 | . | . | 50.1* | .
CNC[C@H]1Oc2ccc(NS(=O)(=O)c3ccc(C)cc3)cc2C(=O)N([C@@H](C)CO)C[C@@H]1C | . | . | -5.9 | -6.6 | . | 2.4
Cc1cc(C)c2oc(C(=O)Nc3ccc(S(=O)(=O)Nc4nccs4)cc3)cc(=O)c2c1 | -4.1 | 0.6 | -6.8 | -8.3 | 73.1* | -13.8
CN(C)C(=O)C[C@@H]1CC[C@@H]2[C@H](COC[C@@H](O)CN2CC2CCCC2)O1 | . | . | -12.7 | 0.7 | . | 2.2
CCCNC(=O)[C@H]1[C@H](CO)[C@H]2Cn3c(ccc(-c4ccccc4)c3=O)[C@@H]1N2C(=O)C1CC1 | . | . | . | -4.5 | . | 30.9
Cc1ccc(S(=O)(=O)Nc2ccc3c(c2)C(=O)N([C@@H](C)CO)C[C@@H](C)[C@@H](CN(C)C(=O)Nc2cccc4ccccc24)OCCCC[C@@H](C)O3)cc1 | . | . | 68.2* | 11.7 | . | 7.6
S=C(c1ccc2c(c1)OCO2)N1CCN(c2cccc(Cl)c2)CC1 | 6.7 | 15.5 | 42.2 | 59.7* | 28.8 | 13.3
COc1ccc(-c2csc(NC(=O)CSc3nc(C)cs3)n2)cc1 | -7.5 | 2.2 | . | . | -33.6 | .
COc1ccc(Nc2cc(C)nc3ccc(C)cc23)cc1 | 4.6 | -12.2 | -22.7 | 2.5 | -22.6 | 7.0
C[C@@H]1CN([C@H](C)CO)S(=O)(=O)c2ccc(C#Cc3ccc(F)cc3)cc2O[C@H]1CN(C)C(=O)CN(C)C | . | . | . | 72.7* | . | 8.7
CN(C)c1ccc(-c2nc3ccccc3n2C)cc1 | 49.6* | -3.3 | . | . | 43.2 | 73.9*
COc1ccc(Cl)cc1-c1cc(C(=O)Nc2ccc(C)c(NS(C)(=O)=O)c2)[nH]n1 | . | 52.9* | 16.0 | 12.7 | 72.3* | 15.6
CC(C)C(NC(=O)C1CCCCC1)C(=O)Nc1ccc2c(c1)OCCO2 (configuration not stated) | 3.0 | 32.8 | -166.6 | . | 63.3* | .
COc1ccccc1C(=O)NC(=O)CSc1nnc(N)s1 | 41.6* | 9.4 | 4.0 | 0.3 | 3.5 | -10.2
O=C(C[C@@H]1CC[C@H]2[C@@H](COC[C@H](O)CN2S(=O)(=O)c2cccc(Cl)c2)O1)Nc1ccc(-c2ccccc2)cc1 | . | . | 67.4* | 3.9 | . | -3.8
C=C(C)Cc1c(C)c(C#N)c2[nH]c3ccccc3n2c1=O | 6.4 | 32.1 | 6.5 | 18.1 | 11.7 | -5.7
Cc1ccccc1-c1ccc(C2[C@@H]3CN(C(=O)Cc4ccccc4)C[C@H]2N3)cc1 (some centres not stated) | . | . | 33.1 | 55.8*! | . | 13.6
O=c1oc(Nc2ccc(F)cc2)nc2ccccc12 | -14.8 | 6.5 | . | . | 57.9* | 24.0
O=C1CC(c2ccccc2)CC(O)=C1C=NCc1ccc(Cl)c(Cl)c1 (configuration not stated) | 7.1 | . | . | . | 76.4* | .
Cc1ccc(C2=Nc3ccccc3N=C(c3ccco3)C2)c(O)c1 | 3.3 | 50.4* | . | . | 33.6 | -0.2
CC(NC(=O)Nc1ccc(Cl)cc1)c1ccccc1 (configuration not stated) | -1.6 | -34.1 | 21.0 | -2.5 | 7.3 | -11.0
C[C@@H]1CN([C@H](C)CO)S(=O)(=O)c2ccc(C#Cc3ccc(F)cc3)cc2O[C@H]1CN(C)C(=O)NC1CCCCC1 | . | . | 97.5* | 0.7 | . | 30.2
CO[C@@H]1CN(C)C(=O)c2cc(NC(=O)c3cccc(Oc4ccccc4)c3)ccc2OC[C@@H](C)NC[C@H]1C | . | . | . | 14.7 | . | 8.0
COc1ccccc1NC(=O)N[C@@H]1C=C[C@H](CC(=O)NCc2ccc(Cl)c(Cl)c2)O[C@@H]1CO | . | . | 8.7 | -0.1 | . | -9.6
COc1ccc(C(C(=O)NC2CCCC2)N(C(=O)c2snc(C(N)=O)c2N)c2ccccc2OC)cc1OC (configuration not stated) | 7.4 | 3.9 | 7.3 | 13.7 | 53.5* | 7.9
SMILES | EBV LMP1 NFkB | TROY signal inh | PAX8 reporter | EWS-Fli block | TWEAK Fn14 block | LGR2 inh
O=C(C1=C[C@H](C2CCCCC2)C[C@H](OCc2ccc(CO)cc2)O1)N1CCCC1 | . | . | -2.4 | 10.0 | . | .
COc1ccccc1-c1ccc2n(c1=O)C[C@@H]1[C@@H](CO)[C@H](C(=O)N3CCN(C)CC3)[C@H]2N1CC1CC1 | . | . | -1.3 | -6.6 | . | -1.6
Cc1ccc(N(C(=O)Cn2nnc(-c3ccc(C)o3)n2)C(C(=O)NC2CCCC2)c2ccncc2)cc1 (configuration not stated) | 1.8 | 5.5 | 11.1 | 4.4 | 55.9* | 13.2
C[C@@H]1CN([C@H](C)CO)C(=O)c2ccccc2-c2ccccc2CO[C@H]1CN(C)C(=O)Nc1ccc(F)cc1 | . | . | -34.2 | 5.3 | . | 25.2
COc1ccc(CNC(=O)N2[C@H]3CC[C@@H]2C=C(c2ccc(F)cc2OCc2ccccc2)C3)cc1OC | ? | 20.9 | 26.4 | -34.9 | 42.8 | 18.6
COc1cccc(C(=O)Nc2nnc(SCC(=O)NC3CC3)s2)c1 | -1.6 | -27.3 | -2.5 | -44.8 | -4.9 | -7.6
CNC[C@@H]1OCCCC[C@H](C)Oc2ccc(NC(=O)Nc3ccc(OC)cc3)cc2C(=O)N([C@H](C)CO)C[C@H]1C | . | . | -7.1 | 1.3 | . | 0.7
COCCNC(=O)C[C@@H]1CC[C@H]2[C@@H](COC[C@H](O)CN2Cc2ccc(Cl)c(Cl)c2)O1 | . | . | . | . | . | -2.8
CC(=O)Nc1ccc(/C=N/NC(=O)CC2CCCCC2)cc1 | . | -21.9 | -12.1 | -9.0 | -7.0 | -21.8
CCC(=O)N1[C@H](CO)[C@H](c2ccc(-c3ccccc3OC)cc2)[C@@H]1CNC(C)=O | . | . | . | . | . | 3.6
COCC(=O)N[C@@H]1C=C[C@@H](CC(=O)N2CCCCC2)O[C@H]1CO | . | . | -9.2 | -1.9 | . | .
Cc1ccc(C)c(C(=O)CSc2nnc(C)s2)c1 | 6.0 | -30.4 | 1.4 | -31.0 | -4.2 | -12.9
Cc1ccc(NC(=O)N2CCCC2C(=O)Nc2ccc(-n3cnnn3)c(C)c2)cc1 (configuration not stated) | -4.9 | 3.1 | . | . | 6.4 | 10.5
CCOC(=O)c1ccc(-c2c(-c3ccccc3OC)sc3ccc(OC)cc23)cc1F | 8.2 | 53.2* | 24.1 | -3.2 | -8.9 | .
O=C(C[C@@H]1C=C[C@H](NC(=O)CN2CCOCC2)[C@H](CO)O1)NC1CCCCC1 | . | . | 4.8 | 3.8 | . | 5.5
Cc1ccc(/C(N)=N/OC(=O)CN(C)S(=O)(=O)c2ccc(C)cc2)cc1 | -6.0 | 27.4 | 13.3 | -5.0 | 3.6 | 12.6
CN(C)CCNC(=O)c1cc2c(s1)-c1ccc(Cl)cc1SC2 | 3.0 | 45.0 | 93.5* | 35.4 | 104.6* | 1.6
C[C@@H]1CN([C@@H](C)CO)C(=O)Cc2cc(NS(=O)(=O)c3ccc(Cl)cc3)ccc2O[C@H]1CN(C)Cc1ccc(Cl)c(Cl)c1 | . | . | 85.7* | 30.7 | . | -9.4
Cc1cc(C)c2[nH]c(O)c(N=NC(=S)NCC3CCCO3)c2c1 (configuration not stated) | -1.0 | -2.6 | 25.0 | . | 8.6 | -1.1
N=c1c2c(n(Cc3ccc(Br)cc3)c3c1CCC3)CCCC2 | 12.3 | 34.9 | 78.3* | 40.1 | 41.1 | -35.4
Cc1cc(C(=O)COC(=O)c2cccc(O)c2)c(C)n1C1CC1 | 35.2 | -10.1 | -137.5 | -27.5 | 54.1* | 72.7*
